High-throughput results: PubChem BioAssay, several laboratories
Most compounds without a hit are left out; they make up all but 3.7% or so of the library.
Bead autofluor – counter-screen for toxin protease inhibitors: compound fluorescence; fluorescence intensity (no concentration beside the values); AID 624483; compound autofluorescence counterscreen, microsphere flow cytometry; active compounds read high; 360,000 compounds, 3.1% hits; in the data active = fluorescence intensity above about 16000; inconclusive = no clear call, values can overlap the other calls
BoNT F protease – BoNT/F light chain protease inhibitors, primary screen, biochemical, flow cytometry, MLPCN library; Botulinum neurotoxin type F light chain protease (Clostridium botulinum); Multiplex microsphere protease cleavage assay; inhibition, % at 10 µM; 360,000 compounds, 0.22% hits; AID 588497, 2011; in the data active = inhibition above about 35%, passing the limit was not always enough; inconclusive = no clear call, values can overlap the other calls
BoNT-A LC inh2 – BoNT/A light chain protease inhibitors, primary screen, biochemical, flow cytometry, MLPCN library; inhibition, % at 10 µM; multiplex microsphere protease substrate cleavage; 360,000 compounds, 0.17% hits; Botulinum neurotoxin type A light chain protease (Clostridium botulinum A str. ATCC 3502); AID 588499, 2011
Anthrax LF prot – Bacillus anthracis LF protease inhibitors, primary screen, biochemical, multiplex microsphere, MLPCN library; inhibition, % at 10 µM; AID 588501, 2011; multiplex microsphere protease cleavage assay; 360,000 compounds, 0.12% hits
MazF activator – activators of E. coli MazEF toxin-antitoxin RNase, primary screen, biochemical, fluorescence, uHTS; Endoribonuclease toxin MazF (Escherichia coli (strain K12)), P0AE70; FAM/BHQ RNA-DNA oligo cleavage fluorescence, 5 h; activation, % at 20 µM; 350,000 compounds, 0.32% hits; in the data active = activation above about 50%
Of the large screens only hits and unclear results are named; the others gave an inactive call; ! = not active in a repeat. Cut-off read from the data, not from the text of the source, unless noted: active = inhibition above about 30%; inconclusive = no clear call, values can overlap the other calls; inactive = below that.

COc1ccc(C(=O)NC(=S)N2CC(C)OC(C)C2)cc1 (centres undefined)	none
COC(=O)c1c(NC(=O)CSc2n[nH]c(N)n2)sc(C)c1C	none
Cc1cc(S(=O)(=O)N2CCCC2)c(C)s1	Bead autofluor 20695
Fc1ccccc1NC(=S)N1CCOCC1	none
COc1ccc(-n2c3c(c(=O)[nH]c2=O)C(C(F)(F)F)(C(F)(F)F)N=C(CC(C)C)N3)cc1	Bead autofluor 19298
COc1cc(OC)cc(-c2nnc(SCc3cccc(C(=O)O)c3)o2)c1	Bead autofluor 22846
CCCNCC(=O)Nc1sc2c(c1C(=O)Nc1c(C)n(C)n(-c3ccccc3)c1=O)CCCC2	none
Clc1ccc(-c2nnc(SCc3nc4ccccc4[nH]3)o2)c(Cl)c1	MazF activator 70
CN(C)S(=O)(=O)n1cc(/C=C(\NC(=O)c2ccccc2F)C(=O)N2CCCCC2)c2ccccc21	none
CCOC(=O)C(=Cc1ccc(-c2ccsc2C(=O)OC)o1)C(=O)OCC	Bead autofluor 22339
COc1ccc(-n2c(SCC(=O)C(C)(C)C)nc3ccsc3c2=O)cc1	none
CN(C)c1cncc(C(=O)O)c1	none
CSc1ccccc1NC(=O)Nc1ccc(Cl)cc1	Bead autofluor 20588
Cc1ccc(C)c2c1cc(C)c1nnc(SCc3ccccn3)n12	Bead autofluor 26246
CN(CCc1ccccc1)C(CCc1ccccc1)C(=O)Nc1ccc2c(c1)OCCO2 (centres undefined)	none (no result: MazF activator)
Cc1nc(-c2cccc(NS(=O)(=O)c3cccc4ccccc34)c2)cs1	Bead autofluor 22200, BoNT-A LC inh2 inconclusive
O=C(NCCCN1CCCC1)c1[nH]c(C(F)(F)F)nc1-c1ccccc1	none (no result: MazF activator)
COc1ccc(NC(=O)CSc2nc3ccccc3c(=O)n2CCC(=O)N2CCCCC2)cc1	Bead autofluor 21679
Cc1cccc(NC(=O)c2cccc(N3C(=O)C4C5CCC(C5)C4C3=O)c2)c1C (centres undefined)	Bead autofluor 18603, BoNT-A LC inh2 inconclusive
C[C@H]1CN([C@@H](C)CO)C(=O)c2c(c3ccccc3n2C)-c2ccccc2CO[C@H]1CN(C)C(=O)[C@@H]1CCCN1C	none
O=C(O)CC1S/C(=N\N=C2CCCCCC2)N(c2ccccc2)C1=O (centres undefined)	none
O=c1[nH][nH]c2nc(C(F)(F)F)cc(C(F)(F)F)c12	Bead autofluor 22696, BoNT-A LC inh2 inconclusive
O=C(CC[C@H]1O[C@@H](n2cnc3c(NC(=O)c4ccccc4)ncnc32)[C@H](O)[C@@H]1O)NCC(F)(F)F	none (no result: MazF activator)
CC1(C)NC(=O)N(CCOCCOc2ccc3ccccc3c2Br)C1=O	Bead autofluor 21501
CCCOc1ccc(NCC(=O)Nc2ccc(C)cc2C)cc1	Bead autofluor inconclusive, Anthrax LF prot inconclusive
CC1(C(=O)NS(=O)(=O)c2cccc(Cl)c2)CCN1C(=O)CC1CCCC1 (centres undefined)	none (no result: MazF activator)
CC(=O)Nc1ccc(S(=O)(=O)Nc2cccc(-c3nc4ccccc4o3)c2)cc1	none
COc1ccccc1C1=NOC(COc2ccc3c(C)cc(=O)oc3c2)C1 (centres undefined)	BoNT F protease 44, Anthrax LF prot inconclusive
CC(C)(C)C1CCN2CCC[C@](c3ccccc3)(C1)C2OCCCO (some centres undefined)	none (no result: MazF activator)
CS(=O)(=O)N1CCC(C(=O)Nc2cccc(C(F)(F)F)c2)CC1	none
Cc1ccc2c(c1)N(CC(=O)NCCCN1CCOCC1)C(=O)C(C(C)C)O2 (centres undefined)	none
COCCn1c(=S)[nH]c2cc(OC)c(OC)cc2c1=O	none
COc1ccccc1OCc1nnc(SCCN2CCOCC2)o1	Bead autofluor 22558, BoNT-A LC inh2 inconclusive
O=C(N/N=C\c1ccc(-c2ccc([N+](=O)[O-])cc2)o1)c1ccc2c(c1)OCO2	MazF activator 86
Cc1nc2c(ccc3nc(NC(=O)c4ccc5c(c4)OCCO5)sc32)s1	MazF activator 73
O=C(c1ccc(-c2ccccc2)cc1)c1ccccc1C(=O)N1CCOCC1	Bead autofluor 22303
C[C@@H]1CN([C@H](C)CO)C(=O)CCCn2cc(nn2)CO[C@H]1CN(C)S(=O)(=O)c1cccs1	none (no result: MazF activator)
Cc1cc(C)cc(NC(=O)c2cc(S(=O)(=O)NCc3ccco3)ccc2F)c1	Bead autofluor 21467
Nc1ccc(N2CCCC2)c(S(=O)(=O)Nc2cccc(C(F)(F)F)c2)c1	none
COc1ccccc1/C=C1\SC(=S)N(Nc2nc(C)cc(C)n2)C1=O	Bead autofluor 24819
Cc1ccc(C(=O)Cc2cc3ccccc3oc2=O)c(C)c1	none
CCCC(C)C(=O)NC1CCSC1=O (centres undefined)	Bead autofluor 16556
C(#Cc1ccccc1)C[N+]1(CC#Cc2ccccc2)CCCCC1	MazF activator 56.9
O=C(Nc1ccn(Cc2ccccc2F)n1)c1ccc(COc2ccccc2Cl)cc1	Bead autofluor 19484
O=C(COc1ccc(Cl)cc1Cl)N1CCN(c2ccccn2)CC1	none
C=CCc1cc(OC)ccc1OCC(O)CN1CCN(c2ccc(OC)cc2)CC1 (centres undefined)	Bead autofluor 22414!, BoNT-A LC inh2 inconclusive
CCCNC(=O)Cn1c(=O)/c(=C/c2ccc(-c3cccc([N+](=O)[O-])c3)o2)s/c1=C\C(=O)C(C)(C)C	MazF activator 54.2
CC(=O)c1cccc(NC(=O)C2CC(=O)N(C3CCCC3)C2)c1 (centres undefined)	none
COc1cccc(/C=C2\N=C(C3CCCCC3)OC2=O)c1OC	none
COc1ccc(S(=O)(=O)Nc2cccc(Cl)c2)cc1OC	Bead autofluor 20245
c1csc(CNCCN2CCOCC2)c1	Bead autofluor 16263
CCCCNC(=O)C1(C)CCCCN1C(=O)c1oc2ccccc2c1C (centres undefined)	none (no result: MazF activator)
Cc1ccccc1NC(=O)C1CC(Cl)=CCC1C(=O)O (centres undefined)	Bead autofluor 21780
CC(C)NC(=O)c1ccc2c(c1)N(CC(=O)N1CCOCC1)C(=O)C(C)(C)O2	Bead autofluor 22372
Cc1cc(C)n2nc(SCCC(=O)NCCc3ccccc3)nc2n1	Bead autofluor 18555
CCOC(=O)CN(C(=O)CSc1nnc2c(n1)[nH]c1ccc(OC)cc12)c1ccc(F)cc1	Bead autofluor 22990
CCCc1nc2cc(CC(=O)OC)ccc2o1	Bead autofluor 24068
COc1ccc(C(=O)NNC2=Nc3cccc4cccc2c34)cc1	MazF activator 50.0
O=c1oc(-c2ccc(O)c(O)c2)cc2cccc(O)c12	none
CCOc1ccc2nc(NC(=O)Nc3ccccc3)sc2c1	none
CCCCCCCCCCS(=O)(=O)N/N=C/c1ccc([N+](=O)[O-])cc1	Bead autofluor 21737, BoNT-A LC inh2 inconclusive
O=C(NCc1cccs1)C(=O)NCC1OCCCN1S(=O)(=O)c1cc(F)ccc1F (centres undefined)	none
CCOc1ccc(NC(=O)NCCN2C(C)CCCC2C)cc1 (centres undefined)	Bead autofluor 17584
CN(C)C(=O)c1cn(-c2ccccc2)nc1-c1cccs1	Bead autofluor 23620, BoNT-A LC inh2 inconclusive
